The record followed here is PubChem BioAssay (NCATS).

Results filed as inconclusive are left out. Values without a mark were called inactive. Activity calls are given as the source filed them. Calls follow the shape of the dose curve; as a rule, active = well fitted cell-killing curve with a large enough effect; inconclusive = small, poorly fitted or top-dose-only effect, or effect the other way; inactive = no such curve, though single readings can be large or run the other way.
Potency is read from the fitted curve at half-maximal effect.

The assay can be described thus: Viability qHTS for spleen associated tyrosine kinase inhibitor (SYKi) drug resistant MV4-11 cells (AID 1963824). Also: nearly all actives have a fitted effect of over 35% in size. The conditions noted are these: SYKi-resistant MV4-11 viability, CellTiter-Glo, 72 h; series mostly up to 45 µM; viability, % of control: at the top concentration. The procedure, abridged:
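SYK inhibitor-resistant MV4-11 AML cells, 500 per well, added to predispensed compounds and incubated 72 hr at 37 C, 5% CO2. Viability measured by CellTiter-Glo luminescence after 10 min at room temperature.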
(In general: In qHTS, concentration-response curves come from the screen itself.)
As to `CC(=O)O[C@]1(C(C)=O)CC[C@H]2[C@@H]3CCC4=CC(=O)CCC4=C3[C@@H](c3ccc(N(C)C)cc3)C[C@@]21C`, the Potency is 20600 nM (active).

`C[C@]12CC[C@@H]3c4ccc(O)cc4CC[C@H]3[C@@H]1C[C@@H](O[C@@H]1O[C@H](C(=O)O)[C@@H](O)[C@H](O)[C@H]1O)[C@@H]2O`: the “viability, % of control” value was 55.2%.

Consider `O=C(O)c1ccnc2cc(-c3nc4ccccc4n3CCN3CCCCC3)sc12`, for which the “viability, % of control” value was 83%.

For the compound `C[C@H](O)[C@H](O)/C=C/c1cccc(O)c1CO`, the Potency is 9.2 nM (active).

For the compound `C=CC(C)(C)c1[nH]c2ccccc2c1C[C@@H]1NC(=O)[C@H](Cc2c[nH]c3ccccc23)NC1=O`, the Potency was 252 nM (active).

Consider `CCOc1c2c(c(OCC)c3ccccc13)C(=O)N(c1ccc(CC(=O)NS(=O)(=O)c3ccccc3)cc1)C2`, for which the “viability, % of control” value was 111%.

For `C=C(C)C1CCC(C)C12CC(O)C1(C)OC1C2OC(=O)C(N)CCC(=O)O` (stereo not given), the “viability, % of control” value was 83%.

As for `C[C@@H](CN1CCC(n2c(=O)[nH]c3cc(Cl)ccc32)CC1)NC(=O)c1ccc2ccccc2c1`, the Potency is 11600 nM (active).

With `C[C@@H]1C/C=C/C=C\C=C\C=C\[C@H](O[C@@H]2O[C@H](C)[C@@H](O)[C@H](N)[C@@H]2O)C[C@@H]2O[C@](O)(C[C@@H](O)C[C@H]3O[C@@H]3/C=C/C(=O)O1)C[C@H](O)[C@H]2C(=O)O`, the “viability, % of control” value was 74.8% [at 17.3 µM].

As to `CC1CCC2C(=CCC(O)C2(C)C)C1(C)Cc1c(O)cc(CO)c(C=O)c1O` (stereo not given), the Potency was 7180 nM (active).

Regarding `O=C1NC(=O)[C@@H](c2cn3c4c(cccc24)CCC3)[C@@H]1c1c[nH]c2ccccc12`, the Potency was 1320 nM (active).

Regarding `O=C(Nc1nc2cc(C(F)(F)F)cc(NC3CC3)n2n1)c1cccnc1`, the Potency was 2590 nM (active).

With `COc1cc2c(cc1O)CC[C@H]1[C@@H]2CC[C@]2(C)[C@H](O)CC[C@@H]12`, the Potency was 731 nM (active).

As for `CC(CCC1(O)OC2CC3C4CCC5CC(O[C@@H]6O[C@H](CO)[C@@H](O)[C@H](O)[C@H]6O[C@@H]6OC[C@@H](O)[C@H](O)[C@H]6O)C(O)CC5(C)C4CCC3(C)C2C1C)CO[C@@H]1O[C@H](CO)[C@@H](O)[C@H](O)[C@H]1O` (stereo not given in full), the viability, % of control was 86.8% [at 9.25 µM].

As for `CC1(C)CC[C@]2(C(=O)O[C@@H]3O[C@H](CO)[C@@H](O)[C@H](O)[C@H]3O)CC[C@]3(C)C(=CCC4[C@@]5(C)C[C@H](O)[C@H](O[C@@H]6OC[C@@H](O)[C@H](O)[C@H]6O)[C@@](C)(CO)C5CC[C@]43C)C2C1` (stereo not given in full), the viability, % of control is 109% [at 9.25 µM].

For the compound `CC(C)=CCC[C@](C)(O[C@@H]1O[C@H](CO)[C@@H](O)[C@H](O)[C@H]1O)[C@H]1CC[C@]2(C)[C@@H]1[C@H](O)CC1[C@@]3(C)CC[C@H](O)C(C)(C)C3[C@@H](O[C@@H]3O[C@H](CO)[C@@H](O)[C@H](O)[C@H]3O[C@@H]3OC[C@@H](O)[C@H](O)[C@H]3O)C[C@]12C` (stereo not given in full), the viability, % of control is 84.8% [at 9.25 µM].

As to `C=C1C(=O)OC2/C=C(\C)CC/C=C(\C=O)C(OC)C(OC(=O)C(C)CC)C12` (stereo not given), the Potency was 2020 nM (active).

Consider `CC(C)=CCC/C(C)=C/CCC1(C)Oc2c(c(O)cc3c2CN(C(CCC(=O)O)C(=O)O)C3=O)CC1O` (stereo not given), for which the “viability, % of control” value is 91.4% [at 17.3 µM].

Turning to `COc1cc(C)c(C(=O)NC2C(C)OC(OC3CCC(C)C4C3C=C(C)C3/C(C)=C\CC/C(C)=C/C5(C)C=C(C(=O)O)C(C)CC56OC(=O)/C(=C(\O)C34C)C6=O)C(O)C2(C)O)c(O)c1` (stereo not given), the viability, % of control is 77% [at 9.25 µM].

On to `COc1cc(/C=C/C(=O)O)ccc1O[C@@H]1O[C@H](CO)[C@@H](O)[C@H](O)[C@H]1O[C@@H]1OC[C@](O)(CO)[C@H]1O`, for which the “viability, % of control” value is 107% [at 17.3 µM].

Turning to `CC/C=C\[C@H](O)[C@H](O)C1=C(C)C(=O)[C@]2(O1)C(=O)N[C@@](OC)(C(=O)c1ccccc1)[C@@H]2O`, the “viability, % of control” value is 86.6% [at 17.3 µM].

For `CC(C)=CCc1cc(O[C@@H]2O[C@H](CO[C@@H]3OC[C@](O)(CO)[C@H]3O)[C@@H](O)[C@H](O)[C@H]2O)ccc1O`, the “viability, % of control” value was 108% [at 17.3 µM].

For `C=C1[C@@H]2[C@H]3OC(=O)C(=C)[C@@H]3CC[C@@](C)(O)[C@@H]2C[C@@H]1O[C@@H]1O[C@H](CO)[C@@H](O)[C@H](O)[C@H]1O`, the “viability, % of control” value was 101% [at 17.3 µM].

As for `CCN1CCN(Cc2ccc(NC(=O)c3ccc(C)c(Oc4ccnc5[nH]ccc45)c3)cc2C(F)(F)F)CC1`, the Potency is 71.8 nM (active).

For the compound `CCCC(CCC)C(=O)NCc1ccc2c(cnn2-c2ccccc2OC)c1`, the Potency is 8200 nM (active).
